# Source: PubChem BioAssay (NCATS)
# Where “and” joins values, the source holds several entries; their conditions need not be identical. Equal entries are not always repeated. Results filed as inconclusive are left out. Calls of active or inactive are those of the source. Unless noted, the call rests on the fitted dose curve; in most records, active means well fitted curve in the direction sought with a large enough effect in the repeat runs; inconclusive means weak or mixed curves; inactive means no such curve, though single readings can be large; an effect the other way counts as inactive or inconclusive.
# Columns and labels:
# [1] = target: Cytochrome P450 2C9 (Homo sapiens) (UniProt P11712); test: Cytochrome P450 family 2 subfamily C member 9 (CYP2C9) small molecule antagonists: luciferase biochemical (cell-free) qHTS assay (AID 1645842); further: nearly all actives have a fitted effect of over 55% in size; further: potency means the concentration at half of the fitted maximal effect
# Procedure, shortened: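 Luminescence, after 20 min with luciferin detection reagent, reflected CYP2C9 turnover during a 1 h NADPH-driven reaction at 37C. Enzyme-substrate mix contained 0.4% bovine serum albumin and was preincubated with compound 10 min at room temperature.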
# [2] = target: Cytochrome P450 3A4 (Homo sapiens) (UniProt P08684); test: Cytochrome P450 family 3 subfamily A member 4 (CYP3A4) small molecule antagonists: luciferase qHTS assay (AID 1645841); further: nearly all actives have a fitted effect of over 45% in size; further: potency means the concentration at half of the fitted maximal effect
# Procedure, shortened: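 P450-Glo CYP3A4 enzyme with proluciferin substrate preincubated 10 min with compound at room temperature, then NADPH regeneration 1 h. Luciferin detection reagent added for 20 min; luminescence recorded. Ketoconazole positive control.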
# [3] = Primary qHTS for inhibitors of nuclear receptor binding SET domain protein 2 (NSD2) in an isogenic RCH-ACV NSD2 p.E1099K mutant (9B) (AID 1645876; active means well fitted curve in the direction sought with a large enough effect; an effect the other way counts as inactive or inconclusive; further: nearly all actives have a fitted effect of over 70% in size; further: potency means the concentration at half of the fitted maximal effect)
# [4] = Primary qHTS for inhibitors of nuclear receptor binding SET domain protein 2 (NSD2) in an RCH-ACV wild type WT cells (2C) (AID 1645877; active means well fitted curve in the direction sought with a large enough effect; an effect the other way counts as inactive or inconclusive; further: nearly all actives have a fitted effect of over 70% in size; further: potency means the concentration at half of the fitted maximal effect)
# [5] = NCATS anti-infectives library activity on HEK293 viability as a counter-qHTS vs the C. elegans viability qHTS (AID 1745854; active means well fitted curve in the direction sought with a large enough effect; an effect the other way counts as inactive or inconclusive)
# Procedure, shortened: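 HEK293 cells, 1500 per well, exposed 24 hr at 37C in 5% CO2 to compounds in a 1:5 titration, up to 41.7 uM final. Viability read as CellTiter-Glo luminescence after 10 min at room temperature.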
# [6] = target: N-terminal Xaa-Pro-Lys N-methyltransferase 1 (Homo sapiens) (UniProt Q9BV86); test: Confirmatory qHTS for Inhibitors of N-terminal methyltransferase 1 (NTMT1): MTaseGlo Assay (AID 1645874; active means well fitted curve in the direction sought with a large enough effect; an effect the other way counts as inactive or inconclusive; further: potency means the concentration at half of the fitted maximal effect; nearly all actives have a fitted effect of over 65% in size)
# Procedure, shortened: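 Compounds are incubated with 125 nM NTMT1 and 100 uM SAM for 15 min before the SPKRIA peptide (1 uM) starts a 30 min room-temperature methylation. SAH is measured by coupled luciferase luminescence and curves fitted to a Hill equation.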
# Chain of Cytochrome P450 2C9 (Homo sapiens) (P11712 whole entry, looked up): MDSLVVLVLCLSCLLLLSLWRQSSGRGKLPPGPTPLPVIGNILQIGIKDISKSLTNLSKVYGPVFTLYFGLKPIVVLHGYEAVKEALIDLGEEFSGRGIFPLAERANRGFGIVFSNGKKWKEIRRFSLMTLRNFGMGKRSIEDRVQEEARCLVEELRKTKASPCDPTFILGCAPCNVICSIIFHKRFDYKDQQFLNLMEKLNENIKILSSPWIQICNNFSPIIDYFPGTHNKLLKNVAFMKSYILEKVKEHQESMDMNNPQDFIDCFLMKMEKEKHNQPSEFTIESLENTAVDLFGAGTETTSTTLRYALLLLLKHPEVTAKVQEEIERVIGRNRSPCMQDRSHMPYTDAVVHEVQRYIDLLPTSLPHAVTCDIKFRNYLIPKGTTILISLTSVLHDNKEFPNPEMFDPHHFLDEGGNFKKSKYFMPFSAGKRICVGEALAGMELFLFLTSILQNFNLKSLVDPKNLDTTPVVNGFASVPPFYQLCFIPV
# Chain of Cytochrome P450 3A4 (Homo sapiens) (P08684 whole entry, looked up): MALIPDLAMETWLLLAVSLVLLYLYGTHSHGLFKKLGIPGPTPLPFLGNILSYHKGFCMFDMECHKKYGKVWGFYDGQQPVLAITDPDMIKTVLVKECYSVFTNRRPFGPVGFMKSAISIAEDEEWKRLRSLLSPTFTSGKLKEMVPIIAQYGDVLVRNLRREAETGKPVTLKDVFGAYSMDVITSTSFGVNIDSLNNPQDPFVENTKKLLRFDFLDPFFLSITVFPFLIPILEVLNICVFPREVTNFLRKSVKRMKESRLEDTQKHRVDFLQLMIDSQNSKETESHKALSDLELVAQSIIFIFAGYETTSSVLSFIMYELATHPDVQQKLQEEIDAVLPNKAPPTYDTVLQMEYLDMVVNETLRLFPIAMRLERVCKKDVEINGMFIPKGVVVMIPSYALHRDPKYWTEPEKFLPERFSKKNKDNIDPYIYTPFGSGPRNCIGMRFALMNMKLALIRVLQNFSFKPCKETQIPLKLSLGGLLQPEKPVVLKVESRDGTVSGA
# Chain of N-terminal Xaa-Pro-Lys N-methyltransferase 1 (Homo sapiens) (Q9BV86 whole entry, looked up): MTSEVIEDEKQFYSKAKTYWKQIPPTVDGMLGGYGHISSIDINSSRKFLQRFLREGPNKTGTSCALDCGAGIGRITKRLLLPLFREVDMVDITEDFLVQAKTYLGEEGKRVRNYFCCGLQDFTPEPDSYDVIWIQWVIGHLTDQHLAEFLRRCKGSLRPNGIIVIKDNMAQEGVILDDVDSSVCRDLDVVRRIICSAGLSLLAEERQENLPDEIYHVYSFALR
smiles,measurement,setting,value
CCC(=O)O,Potency,[1],inactive
CCC(=O)Oc1ccc2c(c1)CC[C@@H]1[C@@H]2CC[C@]2(C)[C@@H](OC(=O)CC)CC[C@@H]12,Potency,[1],15.1 µM (active)
Cc1ccc(C(=O)Nc2ccc(CN3CCN(C)CC3)c(C(F)(F)F)c2)cc1C#Cc1cnc2[nH]ncc2c1,Potency,[2],6.01 µM (active)
same,Potency,[1],4.77 µM (active)
same,Potency,[3],11.5 nM (active) and 26.3 nM (active)
same,Potency,[4],14.5 nM (active) and 41.7 nM (active)
CCN1CCC[C@@H]1CNC(=O)c1ccc2c(c1)NC(=O)c1cccc(C)c1S2,Potency,[2],inactive
CCCCCCCCCCCCCCCC(=O)OC/C=C(C)/C=C/C=C(C)/C=C/C1=C(C)CCCC1(C)C,Potency,[1],13.5 µM (active)
C=CC(=O)N1CCC(Oc2cc3c(Nc4ccc(Cl)c(Cl)c4F)ncnc3cc2OC)CC1,Potency,[2],0.239 µM (active)
same,Potency,[1],9.52 µM (active)
same,Potency,[3],4.68 µM (active)
same,Potency,[4],4.68 µM (active)
CCOC(=O)CCNc1cc(N2CCc3ccccc3CC2)nc(-c2cccnc2)n1,Potency,[1],8.49 µM (active)
O=C(Nc1ccc(Cl)cc1)Nc1cccc(-c2cccc(N3CCCC3)n2)c1,Potency,[1],9.52 µM (active)
CCOc1cccc(NC(=O)c2ccc(N3CCCC3)c(C(F)(F)F)c2)c1,Potency,[1],inactive
O=C1Nc2nc(-c3c(O)cccc3OCC3CC3)cc([C@@H]3CCCNC3)c2CO1,Potency,[2],inactive
same,Potency,[3],5.78 µM (active)
same,Potency,[4],5.15 µM (active)
O=C(N[C@H]1CCN(C(=O)c2cc(C(F)(F)F)cc(C(F)(F)F)c2)[C@H](Cc2ccc(Cl)cc2)C1)c1ccnc2ccccc12,Potency,[1],10.7 µM (active)
O=C(CN1C2=NCCN2c2ccccc21)c1ccc(-c2ccccc2)cc1,Potency,[2],inactive
same,Potency,[3],11.5 µM (active)
same,Potency,[4],6.49 µM (active)
Fc1ccc(CN2CCC(Nc3ccc(C(F)(F)F)nn3)CC2)cc1F,Potency,[2],inactive
same,Potency,[3],inactive
same,Potency,[4],inactive
Cc1[nH]cnc1C[C@H]1CCc2c(C)c3ccccc3n2C1=O,Potency,[1],0.19 µM (active)
O=c1[nH]c([C@@H]2CCCN2)nc2c1oc1ccc(Cl)cc12,Potency,[2],inactive
same,Potency,[1],inactive
same,Potency,[3],9.16 µM (active)
same,Potency,[4],4.59 µM (active) and 10.5 µM (active)
same,outcome,[5],inactive
Cc1ccc(-c2cn3c4c(sc3n2)CCCC4)cc1,Potency,[1],16.9 µM (active)
CCc1cnc(N2CCC(c3nc(COc4ccc(-n5cnnn5)cc4)cs3)CC2)nc1,Potency,[1],inactive
Cc1nc2cc(C(=O)NCc3ccccn3)nn2c(C)c1Cc1cccc(Cl)c1,Potency,[1],1.2 µM (active)
O=C(NC1CCC1)c1ccc(C#Cc2cccc(F)c2)nc1,Potency,[2],inactive
same,Potency,[1],inactive
same,Potency,[3],inactive
COc1ccc2nccc(C(=O)CC[C@@H]3CCN(CC#Cc4cc(F)cc(F)c4F)C[C@@H]3C(=O)O)c2c1,Potency,[1],7.56 µM (active)
NS(=O)(=O)c1ccc(N2N=C(c3ccccc3)CC2c2ccccc2)cc1 (stereo not drawn),Potency,[1],10.7 µM (active)
COc1ccccc1N1CCN(CC[C@@](C)(C(=O)C2CCCCC2)c2ccccc2)CC1,Potency,[2],6.01 µM (active)
same,Potency,[1],8.49 µM (active)
same,Potency,[3],16.3 µM (active)
same,Potency,[4],18.3 µM (active)
CCCC(CCC)C(=O)NCc1ccc2c(cnn2-c2ccccc2OC)c1,Potency,[1],1.9 µM (active)
Nc1nc(O)c(C2=C3C(=Nc4ccccc43)C(=O)NCC2)[nH]1,Potency,[2],inactive
same,Potency,[4],16.3 µM (active)
Cn1c(CO)c(-c2ccccc2)c2cc([N+](=O)[O-])ccc21,Potency,[1],19 µM (active)
O=C(NCc1ccc(OC(F)(F)F)cc1)C1c2c(F)cccc2C(=O)N1CCc1ccccn1 (stereo not drawn),Potency,[1],3.79 µM (active)
COc1cccc(OCCCN)c1-c1cc(Nc2cnc(C#N)cn2)n[nH]1,Potency,[1],inactive
same,Potency,[6],50.1 µM (active) and 21.8 µM (active)
same,Potency,[3],0.0103 µM (active)
same,Potency,[4],0.0103 µM (active)
Cc1[nH]c(/C=C2\C(=O)Nc3cc(-c4ccccc4)ccc32)c(C)c1CCC(=O)O,Potency,[1],12 µM (active)
same,Potency,[6],49.4 µM (active)
same,Potency,[3],23 µM (active)
same,Potency,[4],23 µM (active)
CCOC(=O)[C@H](CCc1ccccc1)N[C@H]1CCCN2CCC[C@@H](C(=O)O)N2C1=O,Potency,[1],inactive
CC(C)c1ccc(-c2cc(=O)c3ccccc3o2)cc1,Potency,[1],5.35 µM (active)
same,Potency,[3],23 µM (active)
CCCCC(=O)O,Potency,[1],inactive
O=C(COc1ccc(C(=O)c2ccccc2)cc1)NC1CCN(Cc2ccccc2)CC1,Potency,[1],4.77 µM (active)
COc1ccc(OC)c(-c2ccc(NC(=O)c3ccncc3F)cc2)c1,Potency,[1],1.51 µM (active)
O=C(C(Cc1cccc(C(F)(F)F)c1)NS(=O)(=O)c1cc(F)c2c(c1)CCNC2)N1CCCC1 (stereo not drawn),Potency,[1],12 µM (active)
